Results: the supplement of paper PMC12024529

What follows are molecules tested on HEK293 WT BDD-FVIII-Gluc (assay: secreted FVIII-Gluc luciferase Z-score vs DMSO control; higher = more FVIII-Gluc secretion). Conditions: 5 µM.
Description: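 Natural plant-compound library (480 compounds, ST catalogue IDs) screened on HEK293 cells stably expressing WT BDD-FVIII-Gaussia luciferase fusion at 5 µM. Secreted Gluc activity in the medium is given as a Z-score relative to DMSO controls.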

Compared with `COC(C)C(O)(C(=O)OC1=CCN2CC[C@H](O)[C@@H]12)C(C)C` (stereo not given in full), `C[C@H]1C(=O)O[C@H]2CCN3CC=C(COC(=O)[C@](C)(O)[C@@]1(C)O)C23` (stereo not given in full) is higher in “secreted FVIII-Gluc luciferase Z-score” value: -0.914 for the first, 0.0827 for the second.

First: CC[C@@H](CO)NC(=O)[C@@H]1C=C2c3cccc4[nH]cc(c34)C[C@H]2N(C)C1
Second: C[C@@H](CO)NC(=O)[C@@H]1C=C2c3cccc4[nH]cc(c34)C[C@H]2N(C)C1
The “secreted FVIII-Gluc luciferase Z-score” value of the first is higher: 0.791 for the first, 0.475 for the second.

First: CCC1CN2CCC1CC2C(O)c1ccnc2ccc(OC)cc12 (stereo not given)
Second: C=C[C@H]1CN2CCC1C[C@@H]2C(O)c1ccnc2ccccc12 (stereo not given in full)
The “secreted FVIII-Gluc luciferase Z-score” value of the first is lower: -0.168 for the first, 0.484 for the second.

Going from `NCCc1c[nH]c2ccc(O)cc12` to `NCC(O)c1cccc(O)c1` (stereo not given), the “secreted FVIII-Gluc luciferase Z-score” value falls from 0.752 to 0.434.

First: c1cncc(C2CCCCN2)c1 (stereo not given)
Second: O=c1cccc2n1C[C@@H]1CNC[C@H]2C1
The “secreted FVIII-Gluc luciferase Z-score” value of the first is lower: -0.711 for the first, 0.0778 for the second.

Going from `COc1ccc(Cc2nccc3cc(OC)c(OC)cc23)cc1OC` to `CCC1CN2CCc3cc(OC)c(OC)cc3[C@@H]2C[C@@H]1C[C@H]1NCCc2cc(OC)c(OC)cc21` (stereo not given in full), the “secreted FVIII-Gluc luciferase Z-score” value falls from -0.721 to -3.94.

Compared with `C[N+]1=Cc2cc3c(cc2CC1)OCO3`, `COc1ccc2c(c1OC)CN1CCc3cc4c(cc3C1C2)OCO4` (stereo not given) is higher in “secreted FVIII-Gluc luciferase Z-score” value: 0.204 for the first, 0.658 for the second.

Compared with `CC(=O)OC1CC(OC2C(O)CC(OC3C(O)CC(OC4CCC5(C)C(CCC6C5CC(O)C5(C)C(C7=CC(=O)OC7)CCC65O)C4)OC3C)OC2C)OC(C)C1OC1OC(CO)C(O)C(O)C1O` (stereo not given), `CC1CC[C@@]2(OC1)O[C@H]1[C@@H](O)[C@H]3[C@@H]4CC[C@H]5C[C@@H](O[C@@H]6O[C@H](CO)[C@H](O[C@@H]7O[C@H](CO)[C@@H](O)[C@H](O[C@@H]8OC[C@@H](O)[C@H](O)[C@H]8O)[C@H]7O[C@@H]7O[C@H](CO)[C@@H](O)[C@H](O[C@@H]8O[C@H](CO)[C@@H](O)[C@H](O)[C@H]8O)[C@H]7O)[C@H](O)[C@H]6O)[C@H](O)C[C@]5(C)[C@H]4CC[C@]3(C)[C@H]1[C@@H]2C` (stereo not given in full) is higher in “secreted FVIII-Gluc luciferase Z-score” value: -4 for the first, 0.427 for the second.

Going from `CC1=C2C3OC(=O)C(C)C3CC[C@@]2(C)C=CC1=O` (stereo not given in full) to `CC1CCC2C(C)C(=O)OC3OC4(C)CCC1C32OO4` (stereo not given), the “secreted FVIII-Gluc luciferase Z-score” value falls from 0.0932 to -0.111.

First: O=CN1C[C@@H]2C[C@H](C1)c1cccc(=O)n1C2
Second: O=c1cccc2n1CC1CC2CN(CCO)C1 (stereo not given)
The “secreted FVIII-Gluc luciferase Z-score” value of the first is lower: 0.583 for the first, 0.624 for the second.

Going from `COC1=CC2C3Cc4ccc(OC)c(O)c4C2(CCN3C)CC1=O` (stereo not given) to `COc1ccc2c(c1OC)C(=O)O[C@H]2[C@@H]1c2cc3c(cc2CCN1C)OCO3`, the “secreted FVIII-Gluc luciferase Z-score” value rises from -0.0187 to 0.0229.

Compared with `CC[C@H]1C2C[C@H]3[C@@H]4N(C)c5ccccc5[C@]45C[C@@H](C2[C@H]5O)N3[C@@H]1O` (stereo not given in full), `CNC(=O)Oc1ccc2c(c1)C1(C)CCN(C)C1N2C` (stereo not given) is higher in “secreted FVIII-Gluc luciferase Z-score” value: 0.504 for the first, 0.602 for the second.

Going from `CCN1C[C@@]2(COC)C3[C@@H](OC)[C@H]4C1[C@@]3(C1C[C@@]3(O)[C@H](OC(=O)c5ccccc5)C1[C@]4(OC(C)=O)[C@@H](O)[C@@H]3OC)[C@@H](OC)C[C@H]2O` (stereo not given in full) to `CCN1CC2(COC(=O)c3ccccc3N3C(=O)CC(C)C3=O)CC[C@H](OC)[C@@]34C5C[C@@H]6[C@@H](OC)C[C@@](O)(C5[C@H]6OC)[C@](O)([C@@H](OC)C23)[C@@H]14.[O-][Cl+3]([O-])([O-])O` (stereo not given in full), the “secreted FVIII-Gluc luciferase Z-score” value rises from -0.523 to 0.461.

Going from `O=C1C=C2C=C[C@@H]3C[C@@]2(O1)[C@H]1CCCCN31` to `OC[C@@H]1CCCN2CCCC[C@H]12`, the “secreted FVIII-Gluc luciferase Z-score” value falls from 0.666 to -0.141.

Going from `Cc1nccc2c1[nH]c1ccccc12` to `COc1ccc2c(c1)[nH]c1c(C)nccc12`, the “secreted FVIII-Gluc luciferase Z-score” value falls from -0.617 to -2.87.

First: CC(C)C[C@H]1C(=O)N2CCC[C@H]2[C@]2(O)O[C@](NC(=O)[C@@H]3C=C4c5cccc6[nH]cc(c56)C[C@H]4N(C)C3)(C(C)C)C(=O)N12
Second: COc1cc2c(c(OC)c1OC)-c1ccc(O)c(=O)cc1[C@@H](NC(C)=O)CC2
The “secreted FVIII-Gluc luciferase Z-score” value of the first is higher: 0.241 for the first, 0.222 for the second.

Compared with `CC1=CC(=O)c2c(O)cccc2C1=O`, `CN1CCc2cc3c(cc2[C@H]1[C@H]1OC(=O)c2c1ccc1c2OCO1)OCO3` is higher in “secreted FVIII-Gluc luciferase Z-score” value: -2.68 for the first, 0.159 for the second.

Going from `C[C@@H]1OC(=O)[C@H]2C[C@H]3CCCC[C@@H]3[C@@H](/C=C/[C@@H]3CCC[C@@H](C)N3C)[C@@H]12` to `O=C1CCCC2[C@@H]3CCCN4CCC[C@H](CN12)[C@H]34` (stereo not given in full), the “secreted FVIII-Gluc luciferase Z-score” value rises from -0.126 to 0.572.

First: Cc1cc2c(C(C)C)c(O)c(O)c(C=O)c2c(O)c1-c1c(C)cc2c(C(C)C)c(O)c(O)c(C=O)c2c1O
Second: COc1cc2c(cc1OC)C(C)NCC2 (stereo not given)
The “secreted FVIII-Gluc luciferase Z-score” value of the first is higher: 1.13 for the first, 0.0745 for the second.

Compared with `COc1ccc(CC2NCC(O)C2OC(C)=O)cc1` (stereo not given), `c1cc2c(cc1C1OCC3C(c4ccc5c(c4)OCO5)OCC13)OCO2` (stereo not given) is higher in “secreted FVIII-Gluc luciferase Z-score” value: -4.62 for the first, -0.0258 for the second.
